Screening results: PubChem BioAssay, The Scripps Research Institute Molecular Screening Center
hcDAF-12 act: H. contortus DAF-12 nuclear receptor activators, primary screen, cell-based, luminescence, HEK293, lit1-tk-luc reporter | HEK293 hcDAF-12 lit1-tk-luc reporter; 0% DMSO, 100% Δ7-dafachronic acid | activation, % at 6.8 µM | 1.4% of 370,000 active | AID 652067, 2013;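 active means activation above the mean of all tested compounds plus 3 SD, cut at about 5.5% in these data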;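 further: 100% = response to 3 µM Δ7-dafachronic acid high control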
DAX1 inh-1: DAX1 (NR0B1) inhibitors, primary screen, cell-based, HEK293, Gal4-DAX1, luciferase luminescence; Nuclear receptor subfamily 0 group B member 1 (Homo sapiens), P51843; HEK293 Gal4-DAX1 luciferase reporter; inhibition, % at 6.75 µM; 0.99% of 340,000 active;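 active means inhibition above the mean over all tested compounds plus 3 SD, cut at about 4.2% in these data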;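 further: 0% = DAX1-transfected cells with DMSO and 100% = empty-vector control cells with DMSO; inhibition shows as a rise in luminescence from relieved DAX1 repression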
Target sequence (P51843 207-470 limits assumed): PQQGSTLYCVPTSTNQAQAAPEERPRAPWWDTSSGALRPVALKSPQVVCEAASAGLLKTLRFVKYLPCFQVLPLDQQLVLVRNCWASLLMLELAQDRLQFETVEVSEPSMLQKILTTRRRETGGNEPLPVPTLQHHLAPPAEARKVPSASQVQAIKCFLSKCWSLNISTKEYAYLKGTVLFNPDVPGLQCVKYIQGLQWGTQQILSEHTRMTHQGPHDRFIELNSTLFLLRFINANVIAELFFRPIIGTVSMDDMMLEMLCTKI
DAX1 inh-2: DAX1 (NR0B1) inhibitors on StAR promoter, primary screen, cell-based, luminescence, SF-1 (NR5A1), full-length DAX-1; HEK293T StAR-luciferase reporter, SF-1/DAX-1 repression relief; AID 652010, 2013; inhibition, % at 6.8 µM; 1.1% of 370,000 active;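 active means inhibition above the mean over all tested compounds plus 3 SD, cut at about 3.6% in these data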;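 further: 0% = DAX-1 cells with DMSO and 100% = cells lacking DAX-1 with DMSO; higher inhibition means more luminescence from relief of DAX-1 repression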
GAA850 FXN act: FXN promoter activators, primary screen, cell-based, luciferase luminescence, HEK293 lucGAA850. activation, % at 6 µM. HEK293 lucGAA850 FXN promoter luciferase reporter, 24 h; percent of 10 µM SAHA response. 0.56% of 360,000 active;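 active means activation above the average of all compounds screened plus 3 SD, cutoff fixed separately per campaign, cut at about 7.5% in these data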;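 further: 0% = DMSO wells and 100% = 10 µM SAHA wells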
hgDAF12 agonist: H. glycines DAF-12 receptor agonists, primary screen, cell-based, luminescence, HEK293, GAL4 fusion, UAS-luciferase | Nuclear hormone receptor DAF-12 (Heterodera glycines), GAL4 fusion | 1.8% of 370,000 active | activation, % at 6.8 µM | HEK293 GAL4-hgDAF12 UAS-luciferase reporter, agonist luminescence; normalized to butyrate control;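 active means activation above a cutoff set at the mean of all screened compounds plus 3 SD, cut at about 10% in these data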;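 further: 0% = DMSO wells and 100% = sodium butyrate wells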
ssDAF-12 act: S. stercoralis DAF-12 nuclear receptor activators, primary screen, cell-based, luminescence, HEK293, GRIP1 co-expression, lit1-tk-luc; HEK293 ssDAF-12/GRIP1 lit1-tk-luc reporter; % of 3 µM dafachronic acid response; Nuclear hormone receptor DAF-12 (Strongyloides stercoralis); AID 652126, 2013; 1% of 370,000 active; activation, % at 6.8 µM;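 active means activation above the mean over all tested compounds plus 3 SD, cut at about 0.9% in these data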;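 further: 0% = DMSO-only wells and 100% = 3 µM delta7-dafachronic acid wells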
LXR ag: LXR agonists, Gal4 luciferase reporter, confirmation, counter-screen for hcDAF-12 agonist project, cell-based, luminescence, HEK293, H. contortus campaign. shares compounds with hcDAF-12 act. HEK293 Gal4-LXR tk-luc reporter, 24 h; normalized: DMSO 0%, positive control 100%. activation, % at 6.8 µM. 3,400 tested, under 10 active. AID 743027, 2013;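 active means mean percent activation of the reporter above a cutoff set as the average over tested compounds plus their standard deviation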
Target sequence (P55055 whole entry, looked up, the tested form may be a part): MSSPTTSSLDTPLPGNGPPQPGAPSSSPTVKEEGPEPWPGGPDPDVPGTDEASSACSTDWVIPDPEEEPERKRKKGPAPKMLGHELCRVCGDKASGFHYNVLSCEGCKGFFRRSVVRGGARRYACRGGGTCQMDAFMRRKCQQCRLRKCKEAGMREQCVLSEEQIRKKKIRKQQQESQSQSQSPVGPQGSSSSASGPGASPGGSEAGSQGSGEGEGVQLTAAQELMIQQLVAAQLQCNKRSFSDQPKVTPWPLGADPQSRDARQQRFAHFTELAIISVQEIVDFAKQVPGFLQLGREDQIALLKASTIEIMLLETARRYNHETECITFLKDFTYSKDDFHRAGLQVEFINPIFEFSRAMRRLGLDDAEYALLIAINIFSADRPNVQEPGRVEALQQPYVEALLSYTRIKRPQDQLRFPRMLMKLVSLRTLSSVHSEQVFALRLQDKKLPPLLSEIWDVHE
hcDAF12 ag: H. contortus DAF-12 receptor agonists, confirmation, cell-based, luminescence, HEK293, lit1-tk-luc, triplicate; shares compounds with hcDAF-12 act; HEK293 hcDAF-12 lit1-tk-luc reporter; % of Δ7-dafachronic acid response; activation, % at 6.8 µM; 61% of 3,400 active; AID 743032, 2013;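 active means mean activation across triplicate tests above the threshold derived from the earlier primary screen, cut at about 5.5% in these data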;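 further: 0% = DMSO only wells and 100% = 3 µM Δ7-dafachronic acid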
Numbers without * were called inactive; . = no result given. The list is not random: actives were taken first. Their share in the collection is about 4.5%.

SMILES | hcDAF-12 act | DAX1 inh-1 | DAX1 inh-2 | GAA850 FXN act | hgDAF12 agonist | ssDAF-12 act | LXR ag | hcDAF12 ag
Cc1c(C(=N)C(C#N)C#N)c(=N)oc2c1ccc1ccccc12 | 8.2* | -0.1 | 0.1 | 5.3 | 2.9 | 0.8 | -0.1 | 8.1*
c1csc(-c2noc(CN3CCc4sccc4C3)n2)c1 | -0.1 | 0.3 | 0.6 | -0.1 | 4.4 | -1.4 | . | .
Cc1cccnc1Nc1nc(-c2ccccc2)cs1 | 13.7* | 4.1 | 3.7* | 3.8 | 12.6* | 1.7* | 2.1 | 13.5*
COc1cccc(CNC(=O)[C@H]2CCCN2C(=O)[C@H]2CCCN2C(=O)c2ccccc2)c1 | -1.2 | . | 0.6 | . | -1.2 | -0.8 | . | .
CC(C)(C)c1ccc(C(=O)NCCc2ccccc2)cc1 | 6.6* | -1.0 | 2.6 | -0.7 | 11.4* | 0.7 | 2.1 | 11.7*
O=C(CSc1nnc(-c2cccc(Cl)c2)n1Cc1ccco1)c1ccc(F)cc1 | -2.5 | . | -0.8 | . | -1.8 | -0.9 | . | .
CCCCNC(=S)N(CCO)Cc1cc2cc3c(cc2[nH]c1=O)OCCO3 | 7.2* | 1.7 | 0.1 | 1.4 | 0.8 | -0.7 | -0.2 | 3.2
CC(=O)N1CCOc2ccc(S(=O)(=O)N3CCC(C(=O)NCc4ccc(F)cc4)CC3)cc21 | -2.1 | 2.2 | -0.3 | 1.0 | 0.8 | -1.3 | . | .
COc1ccc2[nH]c3c(c2c1)CCN[C@]31C(=O)N(Cc2cn(Cc3ccccc3)nn2)c2ccc(F)cc21 | -0.7 | . | 0.1 | . | 0.5 | -1.0 | . | .
O=C1CCCC2=C1Sc1ccccc1N2 | 7.8* | . | -0.2 | 2.9 | -0.6 | -1.1 | -0.2 | 4.4
O=C(c1ccccc1)N1CCC(Oc2cccnc2)CC1 | -1.1 | . | 3.0 | . | 1.2 | -1.7 | . | .
COc1cc2c(cc1NC(=O)c1ccccc1F)CCCC2 | 8.2* | 0.4 | 1.5 | 6.3 | 9.9 | 0.2 | 0.2 | 6.7*
COC(=O)c1cc2c(c3c4cc(F)ccc4n(S(=O)(=O)c4cccc(C)c4)c13)C(=O)N(Cc1ccco1)C2 | 1.3 | . | -2.2 | . | -1.6 | -1.2 | . | .
COC(=O)[C@]12C[C@H](CC(=O)NCc3cccc4ccccc34)C(=O)N(Cc3ccc(Cl)cc3Cl)C1=C[C@H](C1CCCC1)O[C@@H]2C | -1.2 | . | 0.4 | . | 3.9 | -1.0 | . | .
C#CCNC(=O)C[C@H]1C[C@@]2(C(=O)OC)C(=C[C@H](C(C)C)O[C@@H]2C2CC2)N(CCC2=CCCCC2)C1=O | -0.6 | . | -0.7 | . | -3.5 | -1.0 | . | .
CC[C@@H](CCC1CCCCC1)CN(c1ccccc1)S(C)(=O)=O | -1.6 | . | -1.3 | . | 0.6 | -1.2 | . | .
Cc1nn(C)c(C(=O)NC(=S)Nc2ccccc2O)c1Cl | 6.7* | 0.8 | 0.5 | 0.8 | 1.0 | 1.4* | -0.1 | 6.4*
O=S(=O)(Nc1c(O)ccc2ccccc12)c1ccc(F)cc1 | 8.1* | 3.1 | 0.6 | -0.2 | 1.3 | 1.1* | 0.5 | 8.6*
COc1ccc2c(=O)cc(-c3cccnc3)oc2c1OC | -2.5 | 1.4 | 0.2 | 1.2 | -0.5 | -1.3 | . | .
Cc1cccc(/C(N)=N/OC(=O)c2cccc3ccccc23)c1 | 7.0* | 2.1 | 2.5 | 4.5 | 4.8 | 0.9* | 0.3 | 6.3*
COC(=O)Nc1nnc(/C=C/c2ccccc2)s1 | 3.2 | 0.1 | 1.5 | 4.1 | 3.4 | -0.4 | . | .
O=C(Nc1nnc(SCC(=O)N2CCCc3ccccc32)s1)c1ccccc1 | 8.0* | -2.1 | 1.0 | 5.7 | 7.0 | -0.8 | 0.2 | 3.7
CC(C)c1cc(C(=O)NCc2ccco2)no1 | 0.0 | 0.5 | 1.8 | 2.0 | 6.0 | -0.7 | . | .
O=C(NCc1ccccc1)C(c1cc2ccccc2o1)n1c(=O)c(-c2cc3ccccc3[nH]2)nc2ccccc21 (configuration not stated) | 9.2* | . | 2.7 | . | 5.6 | 1.8* | -0.2 | 7.0*
CCCCCCn1cc(CN2CC(N3CCN(CCO)CC3)CS2(=O)=O)nn1 (configuration not stated) | -0.8 | . | 1.9 | . | -2.6 | -0.2 | . | .
SMILES | hcDAF-12 act | DAX1 inh-1 | DAX1 inh-2 | GAA850 FXN act | hgDAF12 agonist | ssDAF-12 act | LXR ag | hcDAF12 ag
CC(=O)c1cc2c(cc1NS(=O)(=O)c1ccccc1)OCO2 | -1.0 | 0.7 | -0.9 | 1.9 | 2.0 | -2.0 | . | .
COc1cccc(NC(=O)c2cc3ccccc3oc2=O)c1 | 7.2* | 3.1 | 2.6 | 0.3 | 13.2* | -0.1 | 1.2 | 8.7*
O=C(Nc1ccccn1)c1ccco1 | 8.5* | 2.8 | 1.2 | 1.5 | 3.2 | -0.9 | 0.3 | 2.5
Cc1ccc(-c2cc(-c3nnc(SCC(=O)N4c5ccccc5Sc5ccc(Cl)cc54)n3N)[nH]n2)cc1 | -0.3 | . | 0.8 | . | 5.9 | -2.0 | . | .
CCCCN1CN2CCc3ccccc3C2CS1(=O)=O (configuration not stated) | -4.8 | . | 0.5 | . | -0.4 | -0.8 | . | .
COc1ccc(OC)c(NC(=O)c2cccc(S(=O)(=O)N(Cc3ccccc3)c3ccccc3OC)c2)c1 | 1.9 | -1.0 | -0.1 | 1.4 | 2.7 | 0.0 | . | .
COc1ccc(N=Cc2[nH]c3ccccc3c2O)cc1 | 11.9* | 1.0 | -0.1 | 4.5 | 8.0 | 0.7 | 1.2 | 9.6*
COc1cccc(C(=O)Nc2ccc(NC(=O)C3C4C=CC(C4)C3C(=O)O)cc2)c1 (configuration not stated) | 12.3* | 0.3 | 2.6 | 4.5 | 10.5* | 1.0* | 0.0 | 2.8
Cc1c(Cl)c([N+](=O)[O-])nn1CCCC(=O)NC1CCCCC1 | 0.0 | 1.2 | 0.1 | -0.4 | 2.9 | -1.6 | . | .
C#CCN1CC(N(C)CCOC(=O)c2ccc(OC)c(OC)c2)CS1(=O)=O (configuration not stated) | -1.6 | . | -0.6 | . | 1.5 | -1.2 | . | .
CN1CCN(CCCNC(=O)Cn2nc(-c3ccccc3)ccc2=O)CC1 | 8.5* | -0.2 | 1.3 | 0.4 | 1.9 | -1.5 | -0.3 | 0.4
